Reference: PubChem BioAssay AID2073 (Sanford-Burnham Center for Chemical Genomics, 2009)
In all, about 290,000 compounds went through this assay and about 570 (0.2%) were called active. Not shown: some 1% with an inconclusive outcome. No stated cut-off is given here; in the data, active means inhibition mostly above about 51% (no sharp cut-off); inconclusive means no clear call, values can overlap the other calls; inactive means mostly below about 53%. The list comes from a sample in which actives are over-represented; it also holds similar structures and randomly drawn compounds.

Target: Voltage-dependent N-type calcium channel subunit alpha-1B (Homo sapiens) (UniProt Q00975)
Sequence (Q00975 whole entry, looked up): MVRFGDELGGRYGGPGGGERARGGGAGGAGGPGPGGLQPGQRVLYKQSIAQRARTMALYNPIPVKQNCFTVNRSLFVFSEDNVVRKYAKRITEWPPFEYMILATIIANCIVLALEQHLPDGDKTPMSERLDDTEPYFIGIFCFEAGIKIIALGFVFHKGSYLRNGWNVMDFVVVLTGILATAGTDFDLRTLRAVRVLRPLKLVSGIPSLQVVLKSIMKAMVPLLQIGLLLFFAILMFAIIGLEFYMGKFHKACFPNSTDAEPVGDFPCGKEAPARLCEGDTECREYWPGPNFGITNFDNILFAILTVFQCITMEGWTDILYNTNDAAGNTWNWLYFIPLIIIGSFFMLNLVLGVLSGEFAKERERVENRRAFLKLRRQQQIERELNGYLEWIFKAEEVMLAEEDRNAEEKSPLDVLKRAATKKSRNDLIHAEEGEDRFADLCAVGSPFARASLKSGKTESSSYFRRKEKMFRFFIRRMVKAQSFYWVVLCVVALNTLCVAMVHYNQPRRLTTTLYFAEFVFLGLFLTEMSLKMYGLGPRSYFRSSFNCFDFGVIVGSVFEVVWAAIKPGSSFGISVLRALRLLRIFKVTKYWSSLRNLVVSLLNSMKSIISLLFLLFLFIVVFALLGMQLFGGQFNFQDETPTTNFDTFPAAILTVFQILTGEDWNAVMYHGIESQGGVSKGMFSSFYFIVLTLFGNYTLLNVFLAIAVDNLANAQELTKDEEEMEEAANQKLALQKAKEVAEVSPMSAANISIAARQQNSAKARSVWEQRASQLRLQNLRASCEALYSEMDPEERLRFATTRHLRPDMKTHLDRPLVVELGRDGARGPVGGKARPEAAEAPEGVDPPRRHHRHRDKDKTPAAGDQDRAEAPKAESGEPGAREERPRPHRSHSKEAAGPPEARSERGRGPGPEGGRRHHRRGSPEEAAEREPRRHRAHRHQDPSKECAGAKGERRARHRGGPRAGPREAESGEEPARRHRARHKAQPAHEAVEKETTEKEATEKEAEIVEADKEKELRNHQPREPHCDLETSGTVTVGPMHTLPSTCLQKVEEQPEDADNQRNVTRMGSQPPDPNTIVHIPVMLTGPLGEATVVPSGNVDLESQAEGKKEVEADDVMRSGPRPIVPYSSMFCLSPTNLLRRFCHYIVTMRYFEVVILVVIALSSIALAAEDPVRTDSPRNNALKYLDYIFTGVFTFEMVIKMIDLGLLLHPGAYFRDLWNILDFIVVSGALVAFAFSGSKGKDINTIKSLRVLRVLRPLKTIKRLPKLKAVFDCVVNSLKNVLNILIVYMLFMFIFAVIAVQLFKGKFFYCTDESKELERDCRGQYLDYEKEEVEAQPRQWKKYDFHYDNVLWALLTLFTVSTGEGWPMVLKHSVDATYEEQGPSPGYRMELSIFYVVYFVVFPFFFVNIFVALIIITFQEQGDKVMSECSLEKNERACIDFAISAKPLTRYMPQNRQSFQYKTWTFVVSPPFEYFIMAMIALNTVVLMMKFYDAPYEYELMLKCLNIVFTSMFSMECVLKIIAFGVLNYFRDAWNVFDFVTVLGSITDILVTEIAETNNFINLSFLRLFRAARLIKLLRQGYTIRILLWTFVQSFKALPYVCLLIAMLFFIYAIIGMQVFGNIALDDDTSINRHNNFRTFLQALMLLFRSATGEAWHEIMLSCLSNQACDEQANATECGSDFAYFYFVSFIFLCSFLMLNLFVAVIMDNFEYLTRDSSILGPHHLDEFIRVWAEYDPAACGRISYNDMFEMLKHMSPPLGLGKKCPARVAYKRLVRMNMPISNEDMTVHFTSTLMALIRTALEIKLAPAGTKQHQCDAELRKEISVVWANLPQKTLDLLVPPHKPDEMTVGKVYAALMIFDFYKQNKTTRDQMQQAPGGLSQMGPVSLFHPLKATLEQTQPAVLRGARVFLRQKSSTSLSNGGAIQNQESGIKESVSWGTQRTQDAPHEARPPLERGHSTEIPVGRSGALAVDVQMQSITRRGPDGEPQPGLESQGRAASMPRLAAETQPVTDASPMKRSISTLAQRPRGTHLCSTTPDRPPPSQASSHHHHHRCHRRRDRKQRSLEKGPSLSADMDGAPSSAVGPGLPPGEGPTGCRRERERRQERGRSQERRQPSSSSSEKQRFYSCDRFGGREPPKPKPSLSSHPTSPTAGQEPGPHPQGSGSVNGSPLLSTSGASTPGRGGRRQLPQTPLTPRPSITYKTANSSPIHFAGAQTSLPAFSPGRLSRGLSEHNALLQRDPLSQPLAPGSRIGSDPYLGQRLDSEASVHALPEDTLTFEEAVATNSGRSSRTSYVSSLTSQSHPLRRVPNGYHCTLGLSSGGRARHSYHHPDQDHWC
Assay: disruptors of CaV2.2 binding to Mint1 – biochemical, HTRF (AID 2073)
Conditions: HTRF protein-protein interaction, Mint1-CaV2.2, at 20 µM, stronger effect = higher value
[1] = measured here: average of repeat tests

Structure (SMILES)	inhibition	inhibition [1] [%]
Cc1ccc(NC(=O)Cn2sc3nc(C)cc(C)c3c2=O)c(Cl)c1	70.3% (active)	
COC(=O)C1C(O)=C(C=NC2CCCCC2)C(=O)CC1(C)C (stereo not drawn)	10.7% (inactive)	
CCCN1C(=O)/C(=C\C=C2/Sc3ccccc3N2CCO)SC1=S	26.3% (inactive)	
CCOC(=O)N1CCN(C(=O)CSc2nc3c(cnn3-c3ccc(C)cc3)c(=O)[nH]2)CC1	7.8% (inactive)	
COc1ccc2c(C(=O)CN3CCSCC3)c[nH]c2c1	25.2% (inactive)	
COc1cccc(OC)c1C(=O)Nc1cccnc1	-4.9% (inactive)	
O=C1OC(c2ccc(F)cc2)=C/C1=C\c1ccc(O)cc1	-0.4% (inactive)	
Cc1ccccc1NC(=S)NCc1cccs1	5.6% (inactive)	
Cc1ccccc1NC1=C(Cl)C(=O)OC1NC(=O)c1ccccc1 (stereo not drawn)	-0.5% (inactive)	
O=C(NC1CC1)c1cc(-c2ccco2)nc2ccccc12	38.6% (inactive)	
COc1cccc2[nH]c3ccccc3c(=O)c12	30.8% (inactive)	
COC(=O)C1CCCN1S(=O)(=O)c1ccccc1NC(=O)c1cc(OC)c(OC)c(OC)c1 (stereo not drawn)	12.9% (inactive)	
CCCCc1nc2sc3c(=O)n(N)cnc3c2c2c1CCCC2	8.9% (inactive)	
Cc1cc(C)c2nc(NC(=O)c3cccc(S(=O)(=O)N4CCc5ccccc54)c3)sc2c1	6.3% (inactive)	
COCCn1c(C)cc(C(=O)COc2cccnc2[N+](=O)[O-])c1C	-4% (inactive)	
CCCCc1ccc(-c2csc(/C(C#N)=C\c3ccco3)n2)cc1	57.8% (active)	
COC(=O)Nc1nc2ccc(-c3n[nH]c(=O)c4ccccc34)cc2[nH]1	-0.4% (inactive)	
CCN(C(=O)COC(=O)c1c(C)nn(-c2ccccc2)c1C)C1CCS(=O)(=O)C1 (stereo not drawn)	6.4% (inactive)	
O=C(CSc1nnc(-c2ccccc2O)o1)Oc1ccc(Br)cc1	3% (inactive)	
Cc1ccc(/C=C/C(=O)NCC2COc3ccccc3O2)o1 (stereo not drawn)	72.5% (active)	
CCOC(=O)/C(C#N)=C1/C=Nc2ccccc2N1	14.4% (inactive)	

Structure (SMILES)	inhibition	inhibition [1] [%]
CC1CCN(C(=O)c2ccc3c(c2NCCO)C(=O)c2ccccc2C3=O)CC1	-7.6% (inactive)	
O=C(Nc1ccc(N2CCOCC2)cc1Cl)C1CCN(C(=O)OCc2ccccc2)CC1	-2.8% (inactive)	
CCCCNC(=O)[C@H](CSCc1ccccc1)N1Cc2ccccc2C1=O	0.1% (inactive)	
O=C(Nc1ccc(NC(=O)c2sc3ccccc3c2Cl)cc1)c1ccco1	60.5% (active)	
Cn1nc(-c2ccccc2)cc1NC(=O)Nc1ccc(F)cc1	-0.7% (inactive)	
N#C/C(=C/c1ccc(N2CCOCC2)o1)c1ccc(Br)cc1	39.6% (inactive)	
O=c1nc2c(O)cccn2c2c1c(=O)[nH]c1ccccc12	66.4% (active)	
CCOc1ccccc1N1CSC2=C(C#N)C(c3c(OC)ccc4ccccc34)CC(=O)N2C1 (stereo not drawn)	72.9% (inactive)	9.7
CNC(=O)COC(=O)c1cc(-c2ccco2)nc2ccccc12	66.4% (active)	
N#Cc1c(N2CCCCC2)nc(N2CCCCC2)c2c1CCN(Cc1ccccc1)C2	16.2% (inactive)	
CC1(c2ccccc2)NC(=O)N(Cc2ccc([N+](=O)[O-])cc2)C1=O (stereo not drawn)	-5.3% (inactive)	
FC(F)(F)c1ccccc1Nc1nccs1	-8.5% (inactive)	
CC(C)c1ccc(C2NC(=S)NC3=C2C(=O)CC(C)(C)C3)cc1 (stereo not drawn)	-9.1% (inactive)	
CCOC(=O)N1CCN(C(=O)CSCc2ccccc2C)CC1	-5.4% (inactive)	
COC(c1ccccc1)c1nnc(CCC(=O)NCc2ccc3ncccc3c2)o1 (stereo not drawn)	50% (active)	
COc1ccccc1N(CC(=O)N(CC(C)C)CC(C)C)S(=O)(=O)c1cccs1	-4.4% (inactive)	
CC(c1nnc(SCC(=O)Nc2cccnc2Cl)n1Cc1ccccc1)N(C)C (stereo not drawn)	1% (inactive)	
Cc1sc(NC(=O)CN(Cc2ccc(F)cc2)C(=O)C(C)C)c(C(N)=O)c1C	-9.6% (inactive)	
O=c1[nH]c(SCc2n[nH]c(=S)n2-c2ccccc2)nc2sc3c(c12)CCC3	17.3% (inactive)	
COc1ccc(C2Nc3cccc4cccc(c34)N2)cc1Br	25.7% (inactive)	
CCOc1cccc(NC(=O)c2cccc(F)c2)c1	2.7% (inactive)	

Structure (SMILES)	inhibition	inhibition [1] [%]
COc1ccccc1N1CCN(C(=O)c2ccc3nc(-c4ccco4)c(-c4ccco4)nc3c2)CC1	70% (active)	
CCc1ccc2nc(N(CCCN(C)C)C(=O)c3ccc(S(=O)(=O)N4CCCC4)cc3)sc2c1	-0.7% (inactive)	
CC(=O)c1ccc(NC(=O)c2cc3nc4c(c(C(F)(F)F)n3n2)CCCC4)cc1	33.2% (inactive)	
CC(C)Oc1ccc(/C=C(\NC(=O)/C=C/c2ccco2)C(=O)NCCc2nc3ccccc3[nH]2)cc1	9.4% (inactive)	
CCCN1Cc2cccc(C(=O)NC(CC(=O)OCC)c3ccc(OC(C)C)cc3)c2C1=O (stereo not drawn)	-3.9% (inactive)	
COc1ccc2nc3cccc(OC)c3nc2c1	61.8% (active)	
O=c1cnnc(Nc2cccc(C(F)(F)F)c2)[nH]1	2.4% (inactive)	
CC(C)c1csc(CN2CCC(CO)(Cc3cccc(F)c3)CC2)n1	-1.1% (inactive)	
COC(=O)C1=C(C)NC(C)=C(C(=O)OCC2CCCO2)C1c1cccc(Br)c1 (stereo not drawn)	13.6% (inactive)	
CCOc1cc(C2CC(=O)NC(SCC)=C2C#N)ccc1O (stereo not drawn)	5.2% (inactive)	
O=C(NC(=S)Nc1cccc(S(=O)(=O)NC2=NCCC2)c1)c1cc(-c2ccco2)nc2ccccc12	61% (inactive)	23.6
CCc1cc(C(=O)N2CCCC(C(=O)c3ccc(C(F)(F)F)cc3)C2)n(C)n1 (stereo not drawn)	5.5% (inactive)	
O=[N+]([O-])c1ccc(-c2cnc3ccccc3n2)cc1	6.2% (inactive)	
N#C/C(=C/c1ccc(N2CCOCC2)o1)c1ccc(Cl)cc1	51.9% (active)	
CC1=CC(C)(C)N(C)C(=O)N1c1ccc(Cl)cc1	-2.6% (inactive)	
Cc1cc(Cl)cc(Cl)c1OCC(=O)NCc1ccco1	-1.4% (inactive)	
O=C(COC(=O)CCC(=O)c1cccs1)NCc1ccco1	57.8% (active)	
O=[N+]([O-])c1cc(Cl)ccc1N1CCCC1	-1.5% (inactive)	
CC(=O)N1CCC(C(=O)N2CCN(S(=O)(=O)c3cccs3)CC2)CC1	0.1% (inactive)	
